# ± gives the standard deviation of the averaged measurements. Over roughly 1,900 compounds, “CD40L-induced NF-kB luciferase activity, plate-corrected, relative to DMSO (0) and IKK inhibitor VII (-100) controls” has its median near 0.032; the lowest 2% begin near -26. Many of the other results were omitted from the sample, so the lowest values are more common in it than they were.
# Tested on: BL2-NFkB-Luc
# Assay: CD40L-induced NF-kB luciferase activity, plate-corrected, relative to DMSO (0) and IKK inhibitor VII (-100) controls (% normalized activity); higher = more NF-kB reporter activity (less inhibition)
# Conditions: 9.4 µM; stimulus: tCD40L 64 ng/ml; 4.5 h
# Description: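 BL2 B cells with a stable NF-kB response-element luciferase reporter (BL2-NFkB-Luc), 384-well. Cells were pre-incubated with compound at 9.4 uM for 1 h at 37 C, then stimulated with 64 ng/ml trimerized CD40L for 4.5 h; luciferase was read with Steady-Glo. Signal was normalised per plate in Genedata (median DMSO neutral control = 0, median IKK inhibitor VII at 50 uM = -100) with Assay Median plate-pattern correction; duplicate plates.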
row,SMILES,CD40L-induced NF-kB luciferase activity
1,O=C(/C=C/c1ccco1)Nc1ccccc1C(=O)O,1.64 ± 1.8
2,CC(/C=C1\SC(=O)N(CCCC(=O)O)C1=O)=C\c1ccccc1,-84.08 ± 0.44
3,CCOCC(=O)Nc1nc2ccccc2s1,50.7 ± 10
4,O=S(=O)(NCCCCCNS(=O)(=O)c1ccccc1)c1ccccc1,-7.09 ± 9.8
5,Cc1ccccc1C(=O)Oc1ccc(Sc2ccc(O)cc2)cc1,2.2 ± 3.6
6,COc1ccc(C2C3=C(OC(C)=O)c4ccccc4C3=Nc3c2c(=O)n(C)c(=O)n3C)cc1 (configuration not stated),6.21 ± 0.2
7,Cc1c(OCC(=O)NC(Cc2c[nH]c3ccc(O)cc23)C(=O)O)ccc2c3c(c(=O)oc12)CCC3 (configuration not stated),2.12 ± 6.2
8,CCOc1ccccc1C(=O)NCCC(=O)O,-1.43 ± 3.9
9,O=C1OC(c2ccccc2)=C/C1=C/c1cccs1,30.9 ± 2.3
10,Cc1cnc(N)c2c(=O)oc3ccccc3c12,41.69 ± 0.28
11,CC(C(=O)O)c1ccc(-c2ccccc2)c(F)c1 (configuration not stated),2.04 ± 0.53
12,CCOCC(=O)Nc1ccccc1C(=O)N1CCOCC1,-5 ± 1
13,CC1(C)O[C@@H]2C[C@H]3[C@@H]4C[C@H](F)C5=CC(=O)C=C[C@]5(C)[C@@]4(F)[C@@H](O)C[C@]3(C)[C@]2(C(=O)CO)O1,-23.7 ± 1.8
14,CCOc1ccc(C(NC(C)=O)c2ccc(OC)c(OC)c2)cc1 (configuration not stated),4.36 ± 0.088
15,COc1ccc(CN2CCC(=O)NC2=O)cc1,4.64 ± 6
16,CCN(CC)CCCNC(=O)C1c2ccccc2Oc2ccccc21,-3.46 ± 0.27

row,SMILES,CD40L-induced NF-kB luciferase activity
1,COc1ccc2[nH]c(=O)c(CN(C(=O)c3ccco3)C(C)C)cc2c1,0.241 ± 0.71
2,COc1cc(CNCCc2c[nH]c3ccccc23)cc(Cl)c1OCC(N)=O,-2.87 ± 1.6
3,O=C(CC1(O)C(=O)Nc2ccccc21)c1ccccc1O (configuration not stated),1.73 ± 4.3
4,Cc1ccc(C(CC(=O)NCc2ccco2)c2ccc(OC(C)C)cc2)cc1 (configuration not stated),-5.4 ± 2.5
5,CC1CCCC(C)N1NC(=O)c1ccc(Cl)c(S(N)(=O)=O)c1 (configuration not stated),4.34 ± 1.3
6,CCC(=O)O[C@]1(C(=O)CCl)[C@@H](C)C[C@H]2[C@@H]3CCC4=CC(=O)C=C[C@]4(C)[C@@]3(F)[C@@H](O)C[C@@]21C,-21.44 ± 0.014
7,COc1cc(NC(=O)COc2ccccc2)c(OC)cc1NC(C)=O,2.35 ± 11
8,COc1ccccc1N1C(=O)C2CC(C)=C(C)CC2C1=O (configuration not stated),-4.81 ± 2.4
9,CC[C@]1(O)C[C@@H]2CN(CCc3c([nH]c4ccccc34)[C@@](C(=O)OC)(c3cc4c(cc3OC)N(C=O)[C@H]3[C@@](O)(C(=O)OC)[C@H](OC(C)=O)[C@]5(CC)C=CCN6CC[C@]43[C@@H]65)C2)C1,-50.4 ± 4.8
10,O=C1OC(Nc2ccc3c(c2)OCO3)c2ccccc21 (configuration not stated),-15.2 ± 0.48
11,CC(=O)OC1c2c(ccc3ccc(=O)oc23)OC(C)(C)C1OC(=O)CC(C)C (configuration not stated),-3.56 ± 6.5
12,COc1ccccc1C1C(C#N)=C(N)Oc2c1oc(CO)cc2=O (configuration not stated),-1.31 ± 0.27
13,Cc1cc(O)c(C(=O)Cc2csc(C)n2)c(O)c1,45.9 ± 3.3
14,CC1(C)c2ccccc2N2CC(=O)N(CC(N)=O)C21C (configuration not stated),1.75 ± 1.9
15,C=CCOC(=O)C1=C(C)NC(=O)NC1/C=C/c1ccccc1OC (configuration not stated),-0.888 ± 0.046
16,O=C1c2ccccc2C2(c3ccccc3)NCCN12 (configuration not stated),1.37 ± 7

# From the supplement of paper PMC3656093
